The source made the active and inactive calls.
Legend:
[1] = binders of probe aFSTL3 on microarray, primary screen, stem cell growth factor project, biochemical, small-molecule microarray, fluorescence 635/667 (AID 1064); conditions: higher = more signal;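 also: measures binding of the biotinylated anti-FSTL3 antibody to printed compounds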
[2] = binders from COS7 lysate, DM2A8 probe, primary screen, torsin A project, cell lysate, small-molecule microarray, fluorescence 635/667 (AID 1065); conditions: higher = more signal, COS7 lysate expressing mutant human TOR1A
[3] = binders of probe aFGF2 on microarray, primary screen, stem cell growth factor project, biochemical, small-molecule microarray, fluorescence 635/667 (AID 1067); conditions: higher = more signal;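 also: measures binding of biotinylated aFGF2 protein to printed compounds on slides; z-score merges feature fluorescence and signal-to-noise across triplicate slides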
[4] = binders of probe aFGF10 on microarray, primary screen, stem cell growth factor project, biochemical, small-molecule microarray, fluorescence 635/667 (AID 1071); conditions: higher = more signal;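 also: score merges 667 nm spot intensity and signal to noise from triplicate slides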
[5] = biological target: Neurogenic locus notch homolog protein 2 (Homo sapiens) (UniProt Q04721); assay: Notch2 binders on small-molecule microarrays, primary screen, biochemical, small-molecule microarray, 635 nm fluorescence, stem cell growth factors (AID 1073); conditions: Notch2 binding, higher = more signal
Neurogenic locus notch homolog protein 2 (Homo sapiens), sequence (Q04721 whole entry, looked up, canonical isoform): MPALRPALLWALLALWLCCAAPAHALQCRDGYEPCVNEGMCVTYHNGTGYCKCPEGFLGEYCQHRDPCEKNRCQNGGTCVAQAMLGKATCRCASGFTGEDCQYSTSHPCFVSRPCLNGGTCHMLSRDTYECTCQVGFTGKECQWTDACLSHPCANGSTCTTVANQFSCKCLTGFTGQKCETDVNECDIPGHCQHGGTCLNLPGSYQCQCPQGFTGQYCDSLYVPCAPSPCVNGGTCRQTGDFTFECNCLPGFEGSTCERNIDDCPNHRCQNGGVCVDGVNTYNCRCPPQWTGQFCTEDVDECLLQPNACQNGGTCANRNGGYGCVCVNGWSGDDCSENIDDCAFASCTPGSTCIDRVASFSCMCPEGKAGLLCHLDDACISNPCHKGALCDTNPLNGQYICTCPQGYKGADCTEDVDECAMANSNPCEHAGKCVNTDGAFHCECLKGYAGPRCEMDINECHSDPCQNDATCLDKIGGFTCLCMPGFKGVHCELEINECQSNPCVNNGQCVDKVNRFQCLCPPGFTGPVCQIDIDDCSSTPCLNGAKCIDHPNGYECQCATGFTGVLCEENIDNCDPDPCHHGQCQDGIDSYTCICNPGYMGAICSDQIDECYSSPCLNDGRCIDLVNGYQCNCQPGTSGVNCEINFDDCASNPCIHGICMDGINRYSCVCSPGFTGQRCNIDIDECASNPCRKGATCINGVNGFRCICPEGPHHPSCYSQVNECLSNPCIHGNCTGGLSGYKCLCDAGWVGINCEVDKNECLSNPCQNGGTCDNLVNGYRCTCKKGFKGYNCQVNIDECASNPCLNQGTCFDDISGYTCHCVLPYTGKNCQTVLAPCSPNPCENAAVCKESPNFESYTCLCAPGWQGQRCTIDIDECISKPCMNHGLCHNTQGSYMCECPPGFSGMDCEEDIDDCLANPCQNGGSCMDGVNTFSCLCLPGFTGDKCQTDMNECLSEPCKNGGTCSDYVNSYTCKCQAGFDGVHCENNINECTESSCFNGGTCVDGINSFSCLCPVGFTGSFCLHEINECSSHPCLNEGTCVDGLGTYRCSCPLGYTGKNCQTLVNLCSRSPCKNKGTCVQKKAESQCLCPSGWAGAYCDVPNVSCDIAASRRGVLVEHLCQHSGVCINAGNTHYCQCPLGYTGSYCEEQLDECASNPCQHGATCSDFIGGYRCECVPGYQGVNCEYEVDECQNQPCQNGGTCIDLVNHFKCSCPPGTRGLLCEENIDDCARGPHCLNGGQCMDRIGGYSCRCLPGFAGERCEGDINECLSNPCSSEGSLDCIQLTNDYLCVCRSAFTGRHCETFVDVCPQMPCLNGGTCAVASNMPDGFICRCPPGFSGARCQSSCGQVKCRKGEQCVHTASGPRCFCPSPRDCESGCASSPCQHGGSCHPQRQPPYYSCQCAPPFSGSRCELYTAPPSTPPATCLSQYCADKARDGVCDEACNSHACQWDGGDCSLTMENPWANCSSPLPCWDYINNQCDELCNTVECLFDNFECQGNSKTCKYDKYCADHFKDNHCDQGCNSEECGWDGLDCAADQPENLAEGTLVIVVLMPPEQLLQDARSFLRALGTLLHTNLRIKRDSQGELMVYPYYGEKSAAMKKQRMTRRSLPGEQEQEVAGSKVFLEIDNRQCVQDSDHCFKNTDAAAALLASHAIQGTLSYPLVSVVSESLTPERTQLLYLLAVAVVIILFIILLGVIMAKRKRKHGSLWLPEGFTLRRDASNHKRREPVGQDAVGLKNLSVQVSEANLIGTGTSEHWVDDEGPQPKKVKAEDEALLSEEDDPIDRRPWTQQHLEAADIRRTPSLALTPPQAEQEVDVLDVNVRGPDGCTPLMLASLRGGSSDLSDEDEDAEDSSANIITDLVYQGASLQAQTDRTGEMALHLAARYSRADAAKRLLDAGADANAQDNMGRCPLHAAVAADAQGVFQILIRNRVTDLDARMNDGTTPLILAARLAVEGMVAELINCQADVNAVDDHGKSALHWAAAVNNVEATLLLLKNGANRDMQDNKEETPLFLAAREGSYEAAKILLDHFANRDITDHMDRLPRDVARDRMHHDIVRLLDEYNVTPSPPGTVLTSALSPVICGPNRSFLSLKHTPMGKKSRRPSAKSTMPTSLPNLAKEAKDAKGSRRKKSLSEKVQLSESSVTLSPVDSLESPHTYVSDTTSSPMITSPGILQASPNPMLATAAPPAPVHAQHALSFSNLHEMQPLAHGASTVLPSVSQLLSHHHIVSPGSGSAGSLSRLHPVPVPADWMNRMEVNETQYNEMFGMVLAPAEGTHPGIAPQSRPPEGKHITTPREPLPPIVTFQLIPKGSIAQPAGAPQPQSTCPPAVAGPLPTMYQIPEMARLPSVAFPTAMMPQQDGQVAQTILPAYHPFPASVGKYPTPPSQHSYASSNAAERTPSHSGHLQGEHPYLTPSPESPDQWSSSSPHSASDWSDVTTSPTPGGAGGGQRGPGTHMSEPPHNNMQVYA

[6] = biological target: Pro-neuregulin-1, membrane-bound isoform (Homo sapiens) (UniProt Q02297); assay: NRG1 binders on small-molecule microarrays, primary screen, psychiatric disease protein project, biochemical, small-molecule microarray, fluorescence 635/667 (AID 1075); conditions: NRG1 binding, 635 nm fluorescence, higher = more signal;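 also: score combines 667 nm spot fluorescence with signal to noise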
Pro-neuregulin-1, membrane-bound isoform (Homo sapiens), sequence (Q02297 whole entry, looked up, the tested form may be a part, canonical isoform): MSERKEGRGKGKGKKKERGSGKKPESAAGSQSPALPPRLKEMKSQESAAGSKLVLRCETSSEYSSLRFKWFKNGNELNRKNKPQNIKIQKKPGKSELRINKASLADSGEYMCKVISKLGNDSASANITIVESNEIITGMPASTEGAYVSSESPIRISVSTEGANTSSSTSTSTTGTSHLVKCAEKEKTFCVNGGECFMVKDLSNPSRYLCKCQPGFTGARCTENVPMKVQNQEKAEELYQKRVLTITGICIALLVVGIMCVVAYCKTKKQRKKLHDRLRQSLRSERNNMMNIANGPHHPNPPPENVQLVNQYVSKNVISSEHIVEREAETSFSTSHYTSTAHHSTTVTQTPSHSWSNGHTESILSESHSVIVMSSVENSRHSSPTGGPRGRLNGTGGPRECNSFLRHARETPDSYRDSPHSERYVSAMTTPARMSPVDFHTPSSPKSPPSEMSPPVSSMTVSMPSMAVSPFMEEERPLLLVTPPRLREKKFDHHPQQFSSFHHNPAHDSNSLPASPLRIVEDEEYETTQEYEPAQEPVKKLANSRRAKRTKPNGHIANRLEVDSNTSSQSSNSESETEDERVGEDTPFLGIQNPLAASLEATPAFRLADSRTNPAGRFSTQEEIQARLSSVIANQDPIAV

[7] = tested on: Neuregulin-1 EGF-like domain; assay: binders of neuregulin-1 EGF-like domain, primary screen, biochemical, small-molecule microarray, 635 nm fluorescence (AID 1081); conditions: small-molecule microarray binding, higher = more signal;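 also: binding of the protein to compounds printed on small-molecule microarray slides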
[8] = FRG1 promoter luciferase signal modulators, primary screen, FRG1 inhibition for FSHD, cell-based, C2C12 myotubes, firefly/Renilla luciferase, luminescence (AID 1084); conditions: higher = more signal, called active from +8 up or from −8 down
[9] = binders of probe aFST on microarray, primary screen, stem cell growth factor project, biochemical, small-molecule microarray, fluorescence 635/667 (AID 1086); conditions: higher = more signal;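 also: score merges 667 nm fluorescence with signal-to-noise of each printed compound spot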
[10] = binders of probe aHhip on microarray, primary screen, stem cell growth factor project, biochemical, small-molecule microarray, fluorescence 635/667 (AID 1087); conditions: higher = more signal;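 also: score merges spot fluorescence at 667nm with spot signal to noise ratio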
[11] = tested on: PRMT1 (protein arginine N-methyltransferase 1); assay: PRMT1 binders on small-molecule microarrays, primary screen, biochemical, small-molecule microarray, 635 nm fluorescence (AID 1088); conditions: small-molecule microarray binding, higher = more signal;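 also: binding of Prmt1 protein to compounds spotted on small-molecule microarray slides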
[12] = yeast growth modulation, basal conditions, primary screen, YJM789 clinical isolate, OD600, 24 h (AID 1089);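 also: growth of clinical yeast isolate S. cerevisiae YJM 789 seeded 1000 cells per well; test concentration not given here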; conditions: S. cerevisiae YJM789 growth, higher = more signal, called active from +8 up or from −8 down
[13] = fission yeast growth modulation, primary screen, strain 972, OD600, 24 h, no modulator (AID 1090);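 also: basal condition with compound alone and no growth modifier present; test concentration not given here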; conditions: S. pombe 972 growth, higher = more signal, called active from +8 up or from −8 down
[14] = S. cerevisiae growth modulation with rapamycin, primary screen, strain BY4716, OD600, 96 h (AID 1091); conditions: higher = more signal, called active from +8 up or from −8 down; also: test concentration not given here
[15] = biological target: Torsin-1A-interacting protein 2 (Homo sapiens) (UniProt Q8NFQ8); assay: LULL1 binders on small-molecule microarray, primary screen, cell lysate, human LULL1 lysate, 635/667 nm fluorescence (AID 1092); conditions: hLULL1 lysate binding, 635 nm fluorescence, higher = more signal;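 also: probe is lysate of COS7 cells overexpressing human LULL1; score merges per-feature 667 nm fluorescence with signal-to-noise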
Torsin-1A-interacting protein 2 (Homo sapiens), sequence (Q8NFQ8 whole entry, looked up): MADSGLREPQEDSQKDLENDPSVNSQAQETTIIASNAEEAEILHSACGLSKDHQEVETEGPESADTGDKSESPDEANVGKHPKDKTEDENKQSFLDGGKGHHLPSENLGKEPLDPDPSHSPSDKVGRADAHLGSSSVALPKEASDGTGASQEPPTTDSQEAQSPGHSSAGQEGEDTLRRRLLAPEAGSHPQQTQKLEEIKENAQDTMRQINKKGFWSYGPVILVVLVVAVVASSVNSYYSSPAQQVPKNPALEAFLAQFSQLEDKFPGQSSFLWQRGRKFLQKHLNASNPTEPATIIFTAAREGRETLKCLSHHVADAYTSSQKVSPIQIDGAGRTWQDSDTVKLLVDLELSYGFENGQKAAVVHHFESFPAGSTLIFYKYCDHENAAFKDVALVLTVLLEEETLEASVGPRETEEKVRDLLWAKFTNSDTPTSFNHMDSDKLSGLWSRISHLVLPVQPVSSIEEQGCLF

[16] = E. coli growth modulation, two-sided OD650, primary screen, E. coli filamentation project, strain DRC41, 24 h (AID 1093); conditions: OD650, 24 h, higher = more signal, called active from +8 up or from −8 down;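 also: MC1000 strain lacking acrAB efflux and sulA so SOS filamentation is blocked; test concentration not given here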
[17] = small-molecule microarray binders of probe aLefty2, primary screen, biochemical, biotinylated probe, 635/667 nm fluorescence (AID 1094); conditions: higher = more signal;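 also: score merges spot fluorescence near 667 nm with spot signal-to-noise ratio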
[18] = tested on: Noggin (protein binding on small-molecule microarray); assay: Noggin binders on small-molecule microarray, primary screen, biochemical, 635/667 nm fluorescence (AID 1095); conditions: 635 nm fluorescence, higher = more signal;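 also: score merges 667 nm feature fluorescence with signal to noise over triplicate slides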
[19] = biological target: Neurogenic locus notch homolog protein 3 (Homo sapiens) (UniProt Q9UM47); assay: NOTCH3 binders on small-molecule microarray, primary screen, biochemical, 635/667 nm fluorescence (AID 1096); conditions: NOTCH3 binding, 635 nm fluorescence, higher = more signal
[20] = small-molecule microarray binders of probe aEGFR, primary screen, biochemical, biotinylated probe, 635/667 nm fluorescence (AID 1097); conditions: higher = more signal;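 also: probe is a biotinylated anti-EGFR antibody binding compounds printed on slides; score combines fluorescence near 667 nm and signal to noise of each spot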

| Compound | composite z-score [1] | composite z-score [2] | composite z-score [3] | composite z-score [4] | composite z-score [5] | composite z-score [6] | composite z-score [7] | z-score [8] | composite z-score [9] | composite z-score [10] | composite z-score [11] | z-score [12] | z-score [13] | z-score [14] | composite z-score [15] | z-score [16] | composite z-score [17] | composite z-score [18] | composite z-score [19] | composite z-score [20] |
| --- | --- | --- | --- | --- | --- | --- | --- | --- | --- | --- | --- | --- | --- | --- | --- | --- | --- | --- | --- | --- |
| COc1ccc([Si](C)(C)[C@@H]2[C@@H](CCO)O[C@]3(C(=O)N(Cc4ccccc4)c4ccc(N(C=O)c5ccccc5)cc43)[C@H]2C)cc1 | -0.106 | 0.255 | -0.133 | 0.465 | 0.154 | 0.359 | 0.979 | -2.04 (inactive) | -0.176 | -0.236 | 1.28 | 0.697 (inactive) | 1.56 (inactive) | 7.37 (inactive) | 1.33 | 0.329 (inactive) | -0.0479 | 0.0182 | 0.718 | -0.189 |
| C=CCN1Cc2ccccc2C[C@]2(N=C(c3ccc(OCCCO)cc3)O[C@@H]2c2ccccc2)C1=O | 0.211 | 0.363 | -0.0883 | -0.147 | 0.977 | 0.414 | 1.35 | -3.57 (inactive) | 0.607 | 0.0722 | 1.56 | -6.17 (inactive) | -9.52 (active) | 0.272 (inactive) | 3.27 | 1.49 (inactive) | 0.129 | 0.824 | 1.07 | -0.0455 |
| CCCCCN1CC=CC23O[C@@H]4C=CCCOC(=O)C4[C@H]2C(=O)N(CCCO)[C@@H]3C1=O (stereo not given in full) | 0.0241 | -0.615 | -0.186 | 0.0149 | -0.755 | -0.454 | 0.266 | -0.482 (inactive) | -0.108 | -0.236 | 0.229 | 0.0103 (inactive) | -1.3 (inactive) | -0.506 (inactive) | -0.651 | 2.22 (inactive) | -0.257 | -0.272 | 0.0424 | -0.223 |
| C[N+](C)(C)CCCCNC(=O)[C@H]1C[C@H]2C(=O)N3CCC[C@H]3C(=O)N2[C@H]1c1ccc(O)cc1 | -0.32 | 0.799 | -0.12 | 1.15 | 0.534 | -0.0852 | 1.34 | 1.42 (inactive) | 0.446 | 0.176 | 1.54 | 0.0531 (inactive) | 0.0211 (inactive) | -1.41 (inactive) | 2.14 | -0.0773 (inactive) | -0.101 | 1.85 | 1.04 | 0.124 |
| [N-]=[N+]=Nc1ccccc1[C@@H]1OC(c2ccc(OCCCO)cc2)=N[C@]1(CCS(=O)(=O)c1ccccc1)C(=O)O | 0.0639 | 0.459 | 0.079 | 0.839 | 1.57 | 1.53 | 0.862 | 3.39 (inactive) | 0.912 | 0.151 | 1.56 | 1.57 (inactive) | -3.97 (inactive) | -1.63 (inactive) | 3.39 | 0.777 (inactive) | -0.013 | 0.61 | 1.01 | 0.172 |
